Nrf2 block – inhibitors of Nrf2 signaling; A549 ARE-Fluc reporter, luciferase luminescence, 18-24 h; hit rate 2.1% among 360,000; Potency, µM (doses to about 46 µM), for inactives: top-dose activity change, negative = inhibition, hits mostly inhibitors; further: on the % scale 0 is the no-effect control and ±100 the full control effect; nearly all actives have a fitted effect of over 60% in size
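Cells were seeded and rested 2 h, then exposed to compounds for 18-24 h. CellTiter-Fluor was read first as a viability measure. BugLite was added 15 min before the final luminescent read of ARE-luciferase activity in A549 cells.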
Nrf2 activator – activates Nrf2 signaling; Potency, µM (series often up to 46.1 µM), for inactives: at the highest dose activation, usual class: activators; hit rate 0.31% among 410,000; AREc32 ARE-luciferase reporter (MCF7-derived line), luminescence, 24 h; further: % of control where 0% means no effect; nearly all actives have a fitted effect of over 65% in size
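Luciferase luminescence (Steady-Glo, 30 min at room temperature) served as the read-out of ARE activation in AREc32 cells treated with compounds for 24 hr at 37 deg C.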
ATXN2 expr inh – reduces ATXN2 reporter expression in HEK-293 cells. HEK-293 ATXN2-luciferase reporter, luminescence, 24 h. Potency, µM (series often up to 57 µM), for inactives: at the highest dose activity change, negative = inhibition, most hits filed as inhibitors. hit rate 0.72% among 360,000; further: on the % scale 0 is the no-effect control and ±100 the full control effect; nearly all actives have a fitted effect of over 55% in size
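qHTS (up to 57 uM final) was run with 24 h compound exposure of reporter cells at 37 °C. Each well was multiplexed: SteadyGlo luminescence measured ATXN2-luciferase expression after a fluorogenic Gly-Phe-AFC viability readout (25 uM final).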
ATXN viability – viability counter-screen for ATXN expression inhibitors | Potency, µM (top dose mostly 56.7 µM), actives largely listed as cytotoxic | hit rate 0.49% among 400,000 | S2 cells (HEK-293 line with an ATXN2-luciferase reporter) viability, CellTiter-Fluor protease fluorescence, 24 h; further: nearly all actives have a fitted effect of over 40% in size
A549 tox – kills or reduces viability of A549 cells in Nrf2 counter-screen; A549 ARE-Fluc cells, CellTiter-Fluor viability, 18-24 h; hit rate 0.16% among 390,000; Potency, µM (doses to about 46 µM), for inactives: top-dose activity change, negative = cytotoxicity, most hits filed as inhibitors; further: on the % scale 0 is the no-effect control and ±100 the full control effect
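Cytotoxicity counterscreen: CellTiter-Fluor fluorescence was measured in A549 ARE_Fluc cells after 18-24 h of compound exposure in a concentration series. The subsequent BugLite luminescent read reports ARE-luciferase activity.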
An asterisk follows results filed as active; ! = not confirmed by another sample; [ ] = dose if it differs, or a comment. A selection: hits, their analogues and other compounds. The true share with any hit is near 2.9%. The call rests on the fitted dose curve; in most records, active means well fitted curve in the direction sought with a large enough effect; inconclusive means small, poorly fitted or top-dose-only effect, or another doubt; inactive means no such curve, though single readings can be large; an effect the other way counts as inactive or inconclusive. Potency means the concentration at half of the fitted maximal effect.

For Nc1nc(Nc2ccccc2)nc(NCc2ccccc2)c1[N+](=O)[O-] the results were Nrf2 block 23µM*, Nrf2 activator 6%, ATXN2 expr inh -18%, ATXN viability inconclusive and A549 tox inconclusive.
COc1ccccc1OCc1nc(C#N)c(NCc2ccc(C)cc2)o1 was read as Nrf2 block -15%, Nrf2 activator 3% and A549 tox 5%.
Cc1cc(Cl)c(S(=O)(=O)NC(C(=O)O)C(C)C)cc1OCC(=O)NC1CCCCC1 (stereo unspecified) was read as Nrf2 block -14%, Nrf2 activator 0%, ATXN2 expr inh 3%, ATXN viability inactive and A549 tox -4%.
Screening COc1ccc(OC)c(/C=C/C(=O)OCC(=O)Nc2ccc(Cl)c(S(=O)(=O)N(C)C)c2)c1 returned Nrf2 block -14%, Nrf2 activator 4%, ATXN2 expr inh -18%, ATXN viability inactive and A549 tox 2%.
`COc1ccc(OCCOc2ccc(N(C)S(=O)(=O)c3ccccc3)cc2)cc1` gave Nrf2 block -17%, Nrf2 activator -3%, ATXN2 expr inh -36%, ATXN viability inactive and A549 tox 6%.
`CCN(CC)CCC(c1cc(OC)c(OC)c(OC)c1)c1c(OC)cc(OC)c2ccc(=O)oc12` (stereo unspecified) gave Nrf2 block 10%, Nrf2 activator 10%, ATXN2 expr inh -7%, ATXN viability inconclusive and A549 tox 15µM*!.
Screening Cc1cc(C)c(C)c(OC(=O)c2sc(Cl)nc2C)c1 returned Nrf2 block inconclusive, Nrf2 activator 6%, ATXN2 expr inh 20µM*, ATXN viability 22µM* and A549 tox -7%.
O=C(Nc1ccc2[nH]c(=O)[nH]c2c1)c1ccc([N+](=O)[O-])o1 was read as Nrf2 block 18%, Nrf2 activator 13µM*, ATXN2 expr inh -6%, ATXN viability inconclusive and A549 tox -1%.
CCOc1ccc(CN2CCN(S(=O)(=O)c3ccc(NC(C)=O)cc3)CC2)cc1 was read as Nrf2 block 21µM*, Nrf2 activator 2%, ATXN2 expr inh -13%, ATXN viability inactive and A549 tox -5%.
`Cc1nc(-c2ccccc2)nc2[nH]c(C(C)C)cc(=O)c12` gave Nrf2 block inconclusive, Nrf2 activator 22%, ATXN2 expr inh -2%, ATXN viability inactive and A549 tox 12%.
`O=C(COc1ccccc1C(=O)Nc1ccccc1)c1ccc(F)cc1` gave Nrf2 block inconclusive, Nrf2 activator 0%, ATXN2 expr inh -21%, ATXN viability inactive and A549 tox 2%.
C[C@@H]1CN([C@H](C)CO)C(=O)CCCn2nncc2CO[C@H]1CN(C)C(=O)C1CCCCC1 was read as Nrf2 activator -1%, ATXN2 expr inh 10% and ATXN viability inconclusive.
Cc1ccccc1C(=O)N/N=C/c1ccc([N+](=O)[O-])s1 was read as Nrf2 block 10µM*, Nrf2 activator -4%, ATXN2 expr inh 7.9µM*, ATXN viability inconclusive and A549 tox -22%.
For N#Cc1cc(C#N)c(N2CCN(c3cccc(Cl)n3)CC2)nc1N the results were Nrf2 activator 6%, ATXN2 expr inh inconclusive, ATXN viability inactive and A549 tox 9%.
Screening C[C@H](O)[C@@H]1CN2CCc3c([nH]c4ccccc34)[C@@H]2C[C@@H]1N(C)C(=O)Nc1ccc(Br)cc1 returned Nrf2 activator 7%, ATXN2 expr inh 4% and ATXN viability inconclusive.
For O=C(NCc1cccs1)c1ccc2ccccc2n1 the results were Nrf2 block inconclusive, Nrf2 activator 2%, ATXN2 expr inh 17%, ATXN viability inactive and A549 tox -5%.
CCn1c(=O)c(C(=O)CN2CCCc3ccccc32)c(N)n(Cc2ccccc2)c1=O was read as Nrf2 block 16µM*, Nrf2 activator 2%, ATXN2 expr inh -2%, ATXN viability inactive and A549 tox -3%.
Screening CC(C)N(C(=O)[C@H]1C[C@H](CC(=O)NCC23CC4CC(CC(C4)C2)C3)C(=O)N2CCc3c([nH]c4cc(CCC(=O)N(C)C)ccc34)[C@]12C)C(C)C returned Nrf2 block 21µM*, Nrf2 activator -1%, ATXN2 expr inh inconclusive, ATXN viability 25µM* and A549 tox inconclusive.
Screening CN(C)/N=C/C=C1\CCC/C(=C/c2cccs2)C1=O returned Nrf2 block inconclusive, Nrf2 activator 10µM*, ATXN viability inactive and A549 tox 0%.
CCN(CC)CCN1C(=O)c2cccc3cc(N)cc(c23)C1=O was read as Nrf2 block inconclusive, Nrf2 activator -2%, ATXN2 expr inh inconclusive, ATXN viability inconclusive and A549 tox inconclusive.
For Cc1cc(=O)oc2c1ccc1oc(/C(=N/O)c3ccccc3)c(C)c12 the results were Nrf2 block inconclusive, Nrf2 activator -1%, ATXN2 expr inh inconclusive, ATXN viability inactive and A549 tox -2%.
CCCCN(CCCC)CC(O)c1cc(Cl)cc2c1-c1ccc(Cl)cc1/C2=C/c1ccc(Cl)cc1 (stereo unspecified) was read as ATXN2 expr inh 25µM* and ATXN viability inconclusive.
`CC(C)Cn1nc(NC(=O)c2ccco2)c2cc3ccccc3nc21` gave Nrf2 block 16µM*, Nrf2 activator 5%, ATXN2 expr inh 0%, ATXN viability inactive and A549 tox 20%.
COC(=O)CCC(=O)Nc1c(C)n(C)n(-c2ccccc2)c1=O was read as Nrf2 block 22%, Nrf2 activator 0%, ATXN2 expr inh -3%, ATXN viability inactive and A549 tox 12%.
Screening Cc1cc(C)n(C(N)=NC(=O)c2ccc([N+](=O)[O-])cc2)n1 returned Nrf2 block -14%, Nrf2 activator 4%, ATXN viability inactive and A549 tox 2%.
For CC(=O)Nc1ccc(NC2=C/C(=N/S(=O)(=O)c3cccs3)c3ccccc3C2=O)cc1 the results were Nrf2 block 2%, Nrf2 activator -3%, ATXN2 expr inh 16µM*, ATXN viability 10µM* and A549 tox 0%.

High-throughput results from PubChem.
